Several values for one entry are separate records, joined by “and”; a condition that tells them apart may be missing. Equal values may be shown once. Screen size: about 5,500 compounds; about 2,000 (36%) were called active. Not shown: some 18% with an inconclusive outcome. Cut-off read from the data, not from the text of the source: active = normalized growth mostly below about 0.91 (no sharp cut-off); inconclusive = no clear call, values can overlap the other calls; inactive = mostly above about 0.92. Some of the results follow.
Test: chemical genetic growth profiling, strain panel (AID 1159580);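 note: tested at 20 µM; growth read once vehicle control cultures reached saturation at 30 °C; 1 = growth at the plate median or of vehicle wells; lower values mean less growth of the strain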
Details: S. cerevisiae deletion strains, growth OD

Measured: normalized growth

Oc1cccc(O)c1
inactive: locus YAL013W, strain DEP1, hits give low values 1.01 | locus YAL021C, strain ccr4, hits give low values 0.951 | locus YAL026C, strain drs2, hits give low values 0.966 | locus YAL030W, strain snc1, hits give low values 0.981 | locus YBL061C, strain skt5, hits give low values 0.981 | locus YBR009C, strain hhf1, hits give low values 0.981 | locus YBR021W, strain FUR4, hits give low values 1.02 | locus YBR023C, strain chs3, hits give low values 0.975 | locus YBR171W, strain sec66, hits give low values 0.983 | locus YBR229C, strain ROT2, hits give low values 1.01 | locus YBR231C, strain swc5, hits give low values 0.99 | locus YBR279W, strain paf1, hits give low values 1 | locus YCL011C, strain gbp2, hits give low values 0.938 | locus YCL016C, strain dcc1, hits give low values 0.956 | locus YCL029C, strain bik1, hits give low values 0.987 | locus YCL061C, strain MRC1, hits give low values 0.95 | locus YCL069W, strain vba3, hits give low values 0.978 | locus YCR088W, strain abp1, hits give low values 0.981 | locus YDL005C, strain med2, hits give low values 0.977 | locus YDL035C, strain GPR1, hits give low values 1.01 | locus YDL040C, strain nat1, hits give low values 0.99 | locus YDL074C, strain BRE1, hits give low values 1.01 | locus YDL101C, strain DUN1, hits give low values 1 | locus YDL134C, strain PPH21, hits give low values 0.999 | locus YDL185W, strain tfp1, hits give low values 0.974 | locus YDL192W, strain arf1, hits give low values 0.987 | locus YDR001C, strain nth1, hits give low values 0.957 | locus YDR069C, strain doa4, hits give low values 0.976 | locus YDR101C, strain arx1, hits give low values 0.981 | locus YDR137W, strain rgp1, hits give low values 0.942 | locus YDR150W, strain NUM1, hits give low values 1.01 | locus YDR159W, strain sac3, hits give low values 0.953 | locus YDR162C, strain NBP2, hits give low values 1 | locus YDR195W, strain ref2 0.993 | locus YDR297W, strain sur2, hits give low values 0.989 | locus YDR318W, strain mcm21, hits give low values 0.985 | locus YDR334W, strain swr1, hits give low values 0.969 | locus YDR335W, strain msn5, hits give low values 0.983 | locus YDR388W, hits give low values 0.986 | locus YDR392W, strain spt3, hits give low values 0.872 | locus YDR502C, strain sam2, hits give low values 0.984 | locus YEL003W, strain gim4, hits give low values 0.985 | locus YEL037C, strain rad23, hits give low values 0.977 | locus YEL061C, strain CIN8 (second series), hits give low values 0.972 | locus YEL061C, strain CIN8, hits give low values 1 | locus YER015W, strain faa2, hits give low values 0.981 | locus YER016W, strain bim1, hits give low values 0.982 | locus YER110C, hits give low values 0.984 | locus YER111C, strain swi4, hits give low values 0.981 | locus YER155C, strain BEM2 (second series), hits give low values 0.973 | locus YER155C, strain BEM2, hits give low values 1 | locus YER167W, strain BCK2, hits give low values 1.01 | locus YFR010W, strain ubp6, hits give low values 0.966 | locus YGL078C, strain dbp3, hits give low values 0.987 | locus YGL086W, strain mad1, hits give low values 0.994 | locus YGL167C, strain pmr1, hits give low values 0.984 | locus YGL173C, strain kem1, hits give low values 0.996 | locus YGL227W, strain vid30, hits give low values 0.981 | locus YGL240W, strain doc1, hits give low values 1.01 | locus YGL248W, strain PDE1, hits give low values 1.01 | locus YGL253W, strain hxk2, hits give low values 0.962 | locus YGR135W, strain pre9, hits give low values 0.986 | locus YGR252W, strain gcn5, hits give low values 0.974 | locus YHR013C, strain ard1, hits give low values 0.947 | locus YHR027C, strain rpn1, hits give low values 0.985 | locus YHR030C, strain SLT2, hits give low values 1.01 and 1.03 | locus YHR079C, strain IRE1 (second series), hits give low values 0.987 | locus YHR079C, strain IRE1, hits give low values 1.05 | locus YHR094C, strain hxt1, hits give low values 0.993 | locus YHR129C, strain ARP1, hits give low values 1.02 | locus YHR142W, strain chs7, hits give low values 0.954 | locus YHR200W, strain rpn10, hits give low values 0.987 | locus YIL066C, strain RNR3, hits give low values 0.999 | locus YIL073C, strain SPO22, hits give low values 0.993 | locus YIL125W, strain kgd1, hits give low values 0.986 | locus YIR030C, strain dcg1, hits give low values 0.991 | locus YJL092W, strain hpr5, hits give low values 0.963 | locus YJL095W, strain BCK1 (second series), hits give low values 0.987 | locus YJL095W, strain BCK1, hits give low values 1.02 and 0.997 | locus YJL115W, strain asf1, hits give low values 0.978 | locus YJL129C, strain trk1, hits give low values 0.974 | locus YJL134W, strain LCB3, hits give low values 1.01 | locus YJL154C, strain vps35, hits give low values 0.977 | locus YJL164C, strain tpk1, hits give low values 0.947 | locus YJL166W, strain qcr8, hits give low values 1 | locus YJL168C, strain set2, hits give low values 0.988 | locus YJL187C, strain SWE1 (second series), hits give low values 1.01 | locus YJL187C, strain SWE1, hits give low values 0.989 | locus YJR043C, strain POL32, hits give low values 1.01

From PubChem BioAssay AID1159580 (chemical genetic matrix, 2015)
